Screening results deposited in PubChem by National Center for Advancing Translational Sciences (NCATS).
This is one part of a sample in which hits are shown more often than they occur.
IL-1B inflam inh = inflammasome signaling inhibition, IL-1 beta readout; THP-1 LPS/ATP IL-1B secretion, AlphaLISA, 16 h; stronger effect = lower value; activity change, % at 57.5 µM; 360,000 tested, 4.7% active; AID 743279; in the data active = activity change below about -50%; inconclusive = mostly about -30% to -49%
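Secreted IL-1B measured by AlphaLISA bead assay after 16 h compound exposure of THP-1 cells; compounds (final up to 57.5 uM) added 1 h before LPS (250 ng/mL) and ATP (1.25 mM) stimulation; lower signal means less secretion.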
HT1080 IDH1KD tx = kills HT-1080 cells with IDH1 knockdown. HT-1080 IDH1 knockdown viability, ATP luminescence, 48 h. Potency, µM (top dose mostly 46.1 µM), hits mostly cytotoxic. 360,000 tested, 2% active. AID 686971
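Luminescent ATP read-out (CellTiter-Glo, 10 min at room temperature) after 48 h compound exposure at 37 °C gave viability of IDH1-knockdown HT-1080 cells. Activity was normalised to DMSO and cell-free wells, then fitted as concentration-response curves.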
DT40 TDP1 no CPT = qHTS for Inhibitors of human tyrosyl-DNA phosphodiesterase 1 (TDP1): qHTS in cells in absence of CPT. DT40 Tdp1-/- hTDP1 cells, no CPT, ATP luminescence, 48 h. Potency, µM (highest dose often 46.2 µM), actives largely listed as inhibitors. 420,000 tested, 15% active. AID 686978, 2013; note: nearly all actives have a fitted effect of over 55% in size
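Compound effects on proliferation are scored in DT40 Tdp1-/-;hTDP1 cells in the absence of CPT. ATP levels (CellTiter-Glo luminescence) are recorded after a ≥48 hr, 37 °C incubation.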
HT1080NT lethal = kills 2HG-producing HT-1080-NT fibrosarcoma cells. HT-1080-NT fibrosarcoma viability, CellTiter-Glo ATP luminescence, 48 h. Potency, µM (doses to about 46.1 µM), hits mostly cytotoxic. 360,000 tested, 1.6% active. AID 686970;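 note: NT is the 2HG producing partner of a matched IDH1 knockdown line; nearly all actives have a fitted effect of over 55% in size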
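Compounds were tested in concentration-response format on HT-1080-NT cells for 48 hours at 37 degrees C. Cell viability came from CellTiter-Glo luminescence; curves were classified by r2, response magnitude and activity.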
ALOX12 inh = blocks human arachidonate 12S-lipoxygenase; P18054; purified 12hLO, xylenol orange hydroperoxide absorbance; Potency, µM (series often up to 108 µM), hits mostly inhibitors; 580,000 tested, 1.1% active; AID 1671190
Target sequence (P18054 whole entry, looked up): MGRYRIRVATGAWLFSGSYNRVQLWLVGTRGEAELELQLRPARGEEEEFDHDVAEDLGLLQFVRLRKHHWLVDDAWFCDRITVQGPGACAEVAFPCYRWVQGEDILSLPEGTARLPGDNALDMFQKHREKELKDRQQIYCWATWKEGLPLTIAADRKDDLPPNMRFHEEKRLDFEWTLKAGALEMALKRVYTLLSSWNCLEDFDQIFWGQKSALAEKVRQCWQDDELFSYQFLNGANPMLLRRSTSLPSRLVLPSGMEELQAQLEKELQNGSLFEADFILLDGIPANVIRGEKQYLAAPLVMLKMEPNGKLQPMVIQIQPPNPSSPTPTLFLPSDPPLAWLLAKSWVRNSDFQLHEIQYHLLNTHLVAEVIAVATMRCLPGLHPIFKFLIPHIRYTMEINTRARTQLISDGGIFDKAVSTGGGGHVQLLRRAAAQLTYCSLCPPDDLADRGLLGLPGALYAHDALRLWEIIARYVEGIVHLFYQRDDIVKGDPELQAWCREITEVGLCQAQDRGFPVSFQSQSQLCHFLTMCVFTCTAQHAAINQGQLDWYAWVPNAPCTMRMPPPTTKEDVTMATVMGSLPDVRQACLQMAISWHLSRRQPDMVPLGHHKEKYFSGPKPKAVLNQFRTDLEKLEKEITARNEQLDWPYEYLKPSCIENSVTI
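Purified human 12hLO at 150 nM in 25 mM Hepes, 0.01% Triton X-100, pH 7.0, preincubated 15 min at room temperature with compound. Reaction started with 40 uM arachidonic acid, 30 min at room temperature. Hydroperoxide measured by Fe-xylenol orange, 573/405 nm absorbance ratio.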
TDP1 cell CPT = DT40-hTDP1 cell growth loss with CPT | chicken DT40 Tdp1-/-;hTDP1 cells + 20 nM CPT, ATP luminescence, 48 h | Potency, µM (titrated, usually from 46.2 µM), hits mostly inhibitors | 420,000 tested, 12% active | AID 686979; note: nearly all actives have a fitted effect of over 55% in size
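Cell growth measured by CellTiter-Glo luminescence after a minimum 48 h, 37 C compound exposure with 20 nM CPT in Tdp1-knockout DT40 cells stably expressing hTDP1, seeded 400/well; qHTS titration format.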
Hits are given with their value; – = inactive; ? = inconclusive; · = no result given. Unless noted, calls come from the whole dose curve; as a rule, active = well fitted curve in the direction sought with a large enough effect; inconclusive = small, poorly fitted or top-dose-only effect, or another doubt; inactive = no such curve, though single readings can be large; an effect the other way counts as inactive or inconclusive.

SMILES	IL-1B inflam inh	HT1080 IDH1KD tx	DT40 TDP1 no CPT	HT1080NT lethal	ALOX12 inh	TDP1 cell CPT
C=CCn1c(=O)/c(=C/c2ccc(F)cc2)s/c1=C(\C#N)c1nnc2n1CCCCC2	-67.1	–	16.4µM	–	–	23.1µM
COc1ccc(N2CCN(C(=O)CC34CC5CC(CC(C5)C3)C4)CC2)c([N+](=O)[O-])c1	–	–	16.4µM	–	–	20.6µM
Cc1nn(-c2ccc([N+](=O)[O-])cc2)c2c1C(c1ccc(OC(F)F)cc1)N1C(=N2)C(=O)Nc2ccccc21 (stereo not drawn)	?	–	4.6µM	–	–	5.2µM
CCNC(=O)C(C)NC(=O)CCc1ncc(-c2ccc(CC(C)C)cc2)o1 (stereo not drawn)	·	·	·	·	–	·
Cc1cccc(N2CCN(C3=NC(=O)C(=C4CCCCC4)S3)CC2)c1	–	–	?	–	?	?
CCC1(c2ccc(Cl)cc2)NC(=S)N(c2ccccc2)N1 (stereo not drawn)	–	–	?	–	15.8µM	?
COc1cc(OC)c(C(=O)O/N=C(\N)c2cccc(C)c2)cc1OC	–	?	?	?	–	21µM
CCCCN1CCc2c(c3ccccc3n2Cc2ccccc2)C1	–	?	23.1µM	?	–	16.4µM
Cc1cccc(N2CCN(C(=O)C3CCCN(S(=O)(=O)c4ccc5c(c4)oc(=O)n5C)C3)CC2)c1C (stereo not drawn)	·	·	3.7µM	·	–	7.3µM
Cc1cc(OCc2ccc(C(=O)n3cccn3)o2)ccc1Cl	–	–	?	–	–	?
Cc1noc(C)c1CC(=O)NCC1Cc2cc(-c3cccc(OC(F)(F)F)c3)ccc2O1 (stereo not drawn)	·	·	10µM	·	–	?
Cc1cc(C(=O)Nc2ccc(Cl)cc2)c2c(C)nn(-c3ccccc3)c2n1	·	·	?	·	–	9.2µM
C[C@@H]1CCC(=O)N(CC[C@H](Sc2ccc(Br)cc2)c2ccccc2)CC1	-71.3	?	20µM	?	?	18.4µM
CCOC(=O)C1(Cc2cccc(Cl)c2)CCCN(C(=O)c2c(CC)noc2C)C1 (stereo not drawn)	–	–	12µM	–	–	?
Cc1ccc(C2=C/C(=C/c3cccs3)C(=O)O2)cc1	–	–	–	–	?	–
Cc1sc(N/N=C/c2cccs2)nc1-c1ccccc1	–	–	18µM	–	–	?
CCCn1nc(C(=O)OCCOc2ccc(OC)cc2)c2ccccc2c1=O	·	·	·	·	–	·
CC1(C)CC(=O)C2=C(C1)N(c1cccc(C(F)(F)F)c1)C(=O)CC2c1cccs1 (stereo not drawn)	·	·	·	·	–	·
O=C(CC1CCCC1)Nc1nc2ccccc2[nH]1	–	–	9.2µM	–	–	?
CN(CC(=O)Nc1ccc2c(c1)OCO2)Cc1cccs1	·	·	·	·	–	·
Fc1ccc(CSc2ccc3nnc(-c4cccnc4)n3n2)cc1	?	–	16µM	–	–	16µM
CS(=O)(=O)N1CCN(c2ccccc2NC(=O)c2ccc([N+](=O)[O-])o2)CC1	?	–	8.2µM	–	–	3.7µM
COc1ccc(-c2nn(Cc3nc(-c4ccccc4C)no3)c(=O)c3ccccc23)cc1	·	·	·	·	–	·
O=C(NC(=S)Nc1cccc(C(F)(F)F)c1)c1ccc2nonc2c1	·	–	?	–	35.5µM	?
COc1ccc(C)c2sc(N3CCN(C(=O)c4cccc(F)c4)CC3)nc12	·	·	–	·	–	–
SMILES	IL-1B inflam inh	HT1080 IDH1KD tx	DT40 TDP1 no CPT	HT1080NT lethal	ALOX12 inh	TDP1 cell CPT
CCN(CC)S(=O)(=O)c1cc([N+](=O)[O-])ccc1N/N=C/c1cccs1	·	·	·	·	–	·
CS(=O)(=O)c1ccc(C(=O)OCC(=O)NC(=O)C2COc3ccccc3O2)cc1[N+](=O)[O-] (stereo not drawn)	-58.8	–	18.4µM	–	?	16.4µM
Cc1ccc(N(C(=O)Cn2nnc(-c3ccc(F)cc3)n2)C(C(=O)NC(C)(C)C)c2ccncc2)cc1 (stereo not drawn)	-69	–	–	–	–	–
CC(C)CNC(=O)C(C)(C)Oc1nn(CC2CC2)c2ccc(CN3CCCC3)cc12	·	·	·	·	–	·
Cc1ccc(CN(C)C(=O)NC(c2ccc3c(c2)OCCCO3)C(C)C)c(C)c1 (stereo not drawn)	·	·	·	·	–	·
COc1ccc2nc(C)cc(N3CCC(C(N)=O)CC3)c2c1	–	–	–	–	–	–
O=C([C@@H]1C[C@H](F)CN1C(=O)Cc1ccc(F)cc1)N1CCCCC1	·	·	·	·	–	·
O=C(Nc1nc(-c2cccs2)cs1)C1=COCCO1	–	–	23µM	–	?	?
O=C(c1cccc(-n2cnnc2)c1)N(Cc1ccc2[nH]ccc2c1)C1CC1	·	·	·	·	–	·
COc1cc2nc(N(C)CCCNC(=O)C3CCCO3)nc(N)c2cc1OC (stereo not drawn)	·	·	–	·	–	–
O=c1c[n+]([O-])c2ccccc2n1OCc1c(F)cccc1F	–	?	21µM	?	–	13µM
NS(=O)(=O)c1ccc(CCNC(=O)CN2CCN(c3ccc(F)cc3)CC2)cc1	–	–	?	–	–	?
Cc1nn2c(c1-c1ccccc1N1CCCC1)N(C(=O)COc1ccccc1)CCC2	·	·	·	·	–	·
COc1ccc(C)c2sc(N3CCN(C(=O)c4ccco4)CC3)nc12	·	·	18µM	·	–	18µM
COc1ccc(NC(=O)c2cc(-c3cc(Cl)ccc3C)n[nH]2)cc1OC	-52	–	?	–	–	?
Cc1c(C)n(Cc2ccncc2)c2ncnc(NCc3ccncc3)c12	·	·	·	·	–	·
CSc1ccc(S(=O)(=O)NCC(=O)OCC(=O)N2CCCC2=O)cc1[N+](=O)[O-]	-96	–	?	–	–	?
O=C(COc1ccc2oc(-c3ccccc3)cc(=O)c2c1)NCc1ccco1	–	?	29µM	–	·	?
Clc1ccc(N/N=C/c2cccc(/C=N/Nc3ccc(Cl)c(Cl)c3)c2)cc1Cl	·	·	·	·	0.71µM	·
CCOC(=O)c1c(C)sc2c1OC(N)=C(C#N)C21C(=O)N(Cc2cccc(F)c2)c2ccccc21 (stereo not drawn)	·	·	·	·	–	·
CCOC(=O)CSc1nc2ccccc2c(=O)n1CC1CCC(C(=O)NCc2ccco2)CC1 (stereo not drawn)	–	–	23µM	–	?	?
Cc1sc2nc(CN(Cc3cccs3)C(=O)NC3CCCCC3)[nH]c(=O)c2c1C	?	?	?	?	–	23µM
O=C(Nc1nc(-c2ccccc2)cs1)C1CCCN(S(=O)(=O)c2cccc([N+](=O)[O-])c2)C1 (stereo not drawn)	–	–	?	–	–	21µM
O=C(COc1ccc(Br)cc1)N1CCN(c2ccc([N+](=O)[O-])c(N3CCCCC3)c2)CC1	–	–	21µM	–	–	?
N#Cc1ccc(C(=O)Nc2nc3ccccc3[nH]2)cc1	–	?	?	?	–	–
O=C(NC1CCCC1)c1ccc(CSc2nc3ccncc3n2Cc2cccc(F)c2)cc1	·	·	16µM	·	–	?
CN(c1ccccc1)S(=O)(=O)c1ccc(C(=O)Nc2nnc(C3CC3)o2)cc1	–	–	–	–	–	–
OC(c1ccc(OCc2ccccc2)cc1)c1nnc(-c2ccccc2)o1 (stereo not drawn)	–	–	16µM	–	–	21µM
